Activity calls are given as the source filed them. How the source made its calls: active means hit-call score of the fitted dose curve at least 0.9, where 1 is the maximum; inactive means score below 0.9.
Target: Retinoic acid receptor alpha (Homo sapiens) (UniProt P10276)
Experiment: ATG_DR5_RAR_CIS: Attagene CIS-FACTORIAL HepG2 Assay for human Retinoic Acid Receptor Alpha (RARE), DR5 submotif (AID 2282934);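 on AC50: reporter responds to endogenous RAR alpha beta and gamma in HepG2 not RARA alone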
Conditions: HepG2 Attagene cis-factorial RARE DR5 reporter, mRNA; actives raise or lower the signal
Description: ATG_CIS is a cell-based, multiplexed-readout assay that uses HepG2, a human liver cell line, with measurements taken at 24 hours after chemical dosing in a 24-well plate.ATG_DR5_RAR_CIS is one of 52 assay component(s) measured or calculated from the ATG_CIS assay. It is designed to make measurements of mRNA induction, a form of inducible reporter, as detected with fluorescence intensity signals by Reverse transcription polymerase chain reaction (RT-PCR) and Capillary electrophoresis technology.Data from the assay component ATG_DR5_RAR_CIS was analyzed into 1 assay endpoint. This assay endpoint, ATG_DR5_CIS, was analyzed with bidirectional fitting relative to DMSO as the negative control and baseline of activity. Using a type of inducible reporter, measures of mRNA for gain or loss-of-signal activity can be used to understand the reporter gene at the transcription factor-level as they relate to the gene RARA and RARB and RARG. Furthermore, this assay endpoint can be referred to as a primary readout, because this assay has produced multiple assay endpoints where this one serves a reporter gene function. To generalize the intended target to other relatable targets, this assay endpoint is annotated to the nuclear receptor intended target family, where the subfamily is non-steroidal.
Human liver HepG2 cells are transiently transfected with multiple reporter transcription units (MRTUs) in 6-well plates using FuGene 6 reagent (Roche; 3 ml FuGene/1 mg DNA). The MRTU constructs are regulated by a cis-regulating element (promoter). […] A major difference between the CIS and TRANS system is that in CIS activities of endogenous TFs are measured, whereas the TRANS assay evaluates changes in activities of exogenous, chimeric NR-Gal4 proteins. […] At the end of 24 hour incubation, total RNA was isolated using TriZol reagent (Invitrogen). The isolated RNA is then reverse-transcribed using oligo(dT) primer and Mo-MLV reverse transcriptase (Invitrogen) with DNAse I (Ambion) treatment for 30 min. The one-tenth of the produced cDNA was amplified by PCR using Taq DNA polymerase (Invitrogen) and two reporter sequence-specific primers. The PCR products were fluorescently labeled by primer extension with 6-arboxyfluorescein (6-FAM) 5'-labeled reporter sequence-specific primer (2 min at 95 C, 20 s at 68 C and 10 min at 72 C) and these products were digested with 5U of HpaI (New England Biolabs) for 2h at 37 C. The fragments were purified using Qiaquick PCR columns (Qiagen), analyzed on an ABI 3130xL genetic analyzer (Applied Biosystems) with peak positions identified by using a set of X-rhodamine (ROX)-labeled MapMarker1000 molecular weight standards (BioVentures). The raw capillary electrophoresis data was processed using Attagraph software (Attagene).

Retinoic acid receptor alpha (Homo sapiens), sequence (P10276 whole entry, looked up): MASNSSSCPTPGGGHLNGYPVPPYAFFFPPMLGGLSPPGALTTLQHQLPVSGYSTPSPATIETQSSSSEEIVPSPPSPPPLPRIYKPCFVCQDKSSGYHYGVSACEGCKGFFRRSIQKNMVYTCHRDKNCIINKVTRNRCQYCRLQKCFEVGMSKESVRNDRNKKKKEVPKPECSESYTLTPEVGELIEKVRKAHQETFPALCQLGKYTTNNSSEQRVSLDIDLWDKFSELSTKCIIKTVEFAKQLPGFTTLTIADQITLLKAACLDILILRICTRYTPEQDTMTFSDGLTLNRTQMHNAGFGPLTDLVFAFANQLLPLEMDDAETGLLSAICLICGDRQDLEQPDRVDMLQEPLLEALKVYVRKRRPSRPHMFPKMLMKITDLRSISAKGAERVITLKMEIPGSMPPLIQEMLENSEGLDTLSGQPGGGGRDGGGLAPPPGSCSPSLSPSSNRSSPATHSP

Row | SMILES | outcome | AC50
1 | Cc1cnccn1 | inactive | 
2 | CCn1c2ccccc2c2ccccc21 |  | 25.8 µM (active)
3 | N#CCCOCCC#N | inactive | 
4 | O=C(Cl)C(F)(F)C(F)(F)C(F)(F)C(F)(F)C(F)(F)C(F)(F)C(F)(F)F | inactive | 
5 | O=S(=O)(O)CCC(F)(F)C(F)(F)C(F)(F)C(F)(F)C(F)(F)C(F)(F)C(F)(F)C(F)(F)F | inactive | 
6 | NS(=O)(=O)C(F)(F)C(F)(F)C(F)(F)C(F)(F)C(F)(F)C(F)(F)F | inactive | 
7 | O=S(=O)(O)c1ccc(Cl)cc1 | inactive | 
8 | O=C(O)CCC(F)(F)C(F)(F)C(F)(F)C(F)(F)C(F)(F)C(F)(F)C(F)(F)F | inactive | 
9 | CCc1cccc(C)c1N(C(=O)C(=O)O)C(C)COC (stereo not given) | inactive | 
10 | C=CC(=O)OCC(F)(F)C(F)(F)C(F)(F)COC(=O)C=C | inactive | 
11 | FC(F)(F)C(F)(F)C(F)(F)C(F)(F)C(F)(F)C(F)(F)CC[Si](Cl)(Cl)Cl | inactive | 
12 | O=C(Cl)C(F)(F)C(F)(F)C(F)(F)C(F)(F)C(F)(F)C(F)(F)F | inactive | 
13 | CCCCC(CC)COC(=O)c1ccc(N(C)C)cc1 (stereo not given) | inactive | 
14 | CC(O)C#CC(C)O (stereo not given) | inactive | 
15 | CC(C)OC(=O)COc1ccc(Cl)cc1Cl | inactive | 
16 | Nc1cc([N+](=O)[O-])cc(Cl)c1O | inactive | 
17 | CCCCCCCCn1sc(Cl)c(Cl)c1=O |  | 5.39 µM (active)
18 | O=C(O)C(F)(F)C(F)(F)C(F)(F)OC(F)(F)F | inactive | 
19 | OCCCc1cccnc1 | inactive | 
20 | CC(C)(C)c1cc(CCC(=O)NCCCCCCNC(=O)CCc2cc(C(C)(C)C)c(O)c(C(C)(C)C)c2)cc(C(C)(C)C)c1O | inactive | 

Row | SMILES | outcome | AC50
21 | CCCC(=O)OCC(COC(=O)CCC)OC(=O)CCC |  | 37.5 µM (active)
22 | COc1ccccc1C=O | inactive | 
23 | Oc1ccc2c(c1)CCC2 | inactive | 
24 | OCCCCC(F)(F)C(F)(F)C(F)(F)C(F)(F)F | inactive | 
25 | O=C=NCc1cccc(CN=C=O)c1 | inactive | 
26 | CCN=c1cc2oc3cc(NCC)c(C)cc3c(-c3ccccc3C(=O)OCC)c-2cc1C | inactive | 
27 | CCOC(=O)CC(=O)C(F)(F)C(F)(F)F | inactive | 
28 | NC(=O)C(F)(F)C(F)(F)C(F)(F)C(F)(F)C(N)=O | inactive | 
29 | Cc1cc(O)c(C(C)(C)C)cc1C(C)(C)C | inactive | 
30 | C=CC(=O)OCC(F)(F)C(F)(F)C(F)(F)C(F)(F)C(F)(F)C(F)(F)C(F)(F)C(F)F |  | 36.9 µM (active)
31 | O=C1c2c(O)ccc(Nc3ccc(CCO)cc3)c2C(=O)c2c([N+](=O)[O-])ccc(O)c21 | inactive | 
32 | COCCOCCC[Si](C)(O[Si](C)(C)C)O[Si](C)(C)C |  | 8.84 µM (active)
33 | N#Cc1ccccc1O | inactive | 
34 | CCCCCCCCCCCC(=O)Cl |  | 65.6 µM (active)
35 | CCOC(=O)CCC(C)=O | inactive | 
36 | NC(=O)C(F)(F)C(F)(F)C(F)(F)C(F)F | inactive | 
37 | CCCCCCCCCCCCCC[P+](CCCC)(CCCC)CCCC | inactive | 
38 | CCC/C=C/CO | inactive | 
39 | CCOC(C=C(C)CCC=C(C)C)OCC | inactive | 
40 | O=C(O)C(F)(F)C(F)(F)C(F)(F)C(F)(F)C(F)(F)C(F)(F)C(F)F | inactive | 
